An excerpt weighted towards active compounds, which were near 11% of everything screened.
HCV inhibitor = blocks hepatitis C virus. Potency, µM (series often up to 41.8 µM), inactives show at the top dose activity change, negative = inhibition, actives largely listed as inhibitors. 340,000 tested, 3.4% active. Huh7.5.1 HCVcc-Cre infection, luciferase reporter, 44 h; also: % is scaled to controls: 0 for no effect and ±100 for the full control effect
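HCVcc-Cre virus at an moi near 0.5 was added right after compound to cells cultured 4 h from seeding (1,000 cells/well). Luciferase activity was determined 44 h later, 15 min after substrate addition at RT.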
Vaccinia mCherry = vaccinia inhibition (mCherry reporter) | Potency, µM (series often up to 36.5 µM), for inactives: at the top dose activity change, negative = inhibition, most hits filed as inhibitors | AID 720579 | 310,000 tested, 0.63% active | Vaccinia virus mCherry reporter infection, fluorescence; calls by dose curve; tested in A549 cells; also: % is scaled to controls: 0 for no effect and ±100 for the full control effect; nearly all actives have a fitted effect of over 35% in size
NS1 inh = inhibitors of influenza NS1 protein function. Potency, µM (highest dose often 46.1 µM), for inactives: at the highest dose activity, positive = more growth. 270,000 tested, 0.4% active; calls by dose curve; also: actives are rising curves; nearly all actives have a fitted effect of over 50% in size
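A cell-based growth assay was used: compounds that relieve NS1-induced slow growth of budding yeast raise OD600. Assay medium was yeast nitrogen base with ammonium sulphate and -URA supplement, pH 6.0, with 2% galactose.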
Vaccinia Venus = vaccinia inhibition (Venus reporter) | 330,000 tested, 0.46% active | AID 720580 | Potency, µM (titrated, usually from 36.5 µM), inactives show at the highest dose activity change, negative = inhibition, most hits filed as inhibitors | Vaccinia virus Venus reporter expression, fluorescence; calls by dose curve; tested in A549 cells; also: % is scaled to controls: 0 for no effect and ±100 for the full control effect; nearly all actives have a fitted effect of over 30% in size
Pf growth 96h = inhibits malaria parasite growth, 96 h. P. falciparum luciferase reporter growth, 96 h. Potency, µM (doses to about 28.7 µM), for the others: at the highest dose activity change, negative = inhibition, most hits filed as inhibitors. 320,000 tested, 6.9% active. AID 504834; also: % is scaled to controls: 0 for no effect and ±100 for the full control effect
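Luminescence readout: decreased luciferase signal marks inhibited growth of reporter-expressing P. falciparum in infected red cells (2% hematocrit, 0.05% parasitemia final), exposed to compound two generations (96 h, 37 C, 5% CO2).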
Pf growth 48h = P. falciparum growth inhibition at 48 hours (one generation) | P. falciparum luciferase growth in erythrocytes, 48 h | Potency, µM (top dose mostly 28.7 µM), without a hit: at the top dose activity change, negative = inhibition, usual class: inhibitors | 310,000 tested, 5.9% active; also: % is scaled to controls: 0 for no effect and ±100 for the full control effect
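Erythrocytes infected with P. falciparum carrying an integrated firefly luciferase reporter (2% hematocrit, 0.1% parasitemia final) were exposed to compounds in RPMI 1640 with 0.5% Albumax at 37 C, 5% CO2. Growth inhibition was scored as reduced luminescence.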
Active calls of the source: *; i = inactive; u = inconclusive; x = no result given; [ ] = remark or other dose. Unless noted, calls follow the shape of the dose curve; as a rule, active = well fitted inhibition curve with a large enough effect; inconclusive = small, poorly fitted or top-dose-only effect, or another doubt; inactive = no such curve, though single readings can be large or run the other way. Potency is read from the fitted curve at half-maximal effect.

SMILES	HCV inhibitor	Vaccinia mCherry	NS1 inh	Vaccinia Venus	Pf growth 96h	Pf growth 48h
CC(=O)NC1(c2ccccc2)CCN(C(=O)N2CCOCC2)CC1	31%	-14%	-1%	-11%	-10%	x
CCOC(=O)c1oc2ccc(S(=O)(=O)n3nc(-c4cc(OCC)c(OCC)c(OCC)c4)cc3N)cc2c1C	x	-21%	x	-15%	x	x
Cc1ccc(S(=O)(=O)N2CCN(C(=O)c3cc4c(s3)CCCC4)CC2)cc1	4%	x	x	x	u	u
COc1ccccc1/C=C/CN1CCC(Oc2cc(C(=O)NC3CC3)ccc2OC)CC1	3%	x	3%	x	45%	9.3µM*
O=C(NC(Cc1ccccc1)c1nc2ccccc2[nH]1)C1CC(=O)N(c2ccc3c(c2)OCCO3)C1 (stereo unspecified)	-5%	10%	-10%	6%	2.9µM*	0%
O=C(O)/C=C/c1cn(-c2ccccc2)nc1-c1cccc([N+](=O)[O-])c1	18%	x	5%	x	-13%	-16%
O=C(OCc1ccc(Br)cc1)c1cc([N+](=O)[O-])ccc1N1CCOCC1	x	-26%	x	u	x	x
CC(=O)c1ccc(NC(=O)C(C)Sc2nnc3ccccn23)cc1 (stereo unspecified)	-4%	i	x	0%	9.3µM*	u
COCC(=O)N1CCCC(CNS(=O)(=O)c2ccc(OC)cc2)C1 (stereo unspecified)	-5%	i	-3%	2%	10µM*	0%
CCc1nc2sc3c(N4CCCCC4)ncnc3c2c2c1CCCC2	x	i	x	-3%	x	x
CC1CCCCN1S(=O)(=O)c1ccc(C(=O)Nc2sccc2C(N)=O)cc1 (stereo unspecified)	u	-8%	-25%	-20%	9.3µM*	9.3µM*
Cc1ccc(S(=O)(=O)N2CCCCC2)cc1NC(=O)CN1CCCC1c1cccs1 (stereo unspecified)	x	-1%	x	-5%	x	x
Fc1ccc(Sc2ccccc2CNC2=NCCN2)cc1	u	u	-28%	u	2.1µM*	5.9µM*
Nc1ccc(Cn2ccc3c4c(N)nc(N)nc4ccc32)cc1	u	0.35µM*	x	u	x	x
COC(=O)c1ccc2c(c1)C(=O)/C(=C/c1ccc(O)cc1)O2	u	i	3%	20%	20%	60%
CCC1(c2ccc(F)cc2)NC(=O)N(CC(=O)N2CC(=O)Nc3ccccc32)C1=O (stereo unspecified)	-3%	-13%	x	-4%	-4%	u
CCCCc1nnc(NC(=O)c2ccc(-n3cncn3)c([N+](=O)[O-])c2)s1	1%	-10%	x	6%	u	-14%
C=CCN(c1ccccc1)S(=O)(=O)c1cccc(C(=O)NCC(c2ccc(F)cc2)N2CCOCC2)c1 (stereo unspecified)	u	-16%	x	u	u	13µM*
COc1ccc(CNc2nccs2)cc1OC	-19%	i	-3%	-10%	12µM*	41%
O=C(Nc1ccc(C(F)(F)F)cc1)c1cccn(Cc2ccc3c(c2)OC(F)(F)O3)c1=O	10µM*	x	1%	x	21%	-4%
CCOC(=O)C1(CCc2ccccc2)CCN(Cc2ccc(C(=O)OC)cc2)CC1	-17%	x	-36%	x	-8%	u
CCOC(=O)c1ccc(/C=C2/C=C(c3ccccc3)N(c3ccc(Cl)c(C(=O)O)c3)C2=O)cc1	u	-18%	3%	22%	13µM*	u
Cc1cc(N2CCCC2)nc2ccc(NC(=S)NC(C)C)cc12	u	x	x	x	-24%	10µM*
O=C(c1ccccc1)N1CC(COc2ccccc2)OC(c2cccnc2)O1 (stereo unspecified)	0%	-12%	-83%	0%	x	7%
Cc1oc(-c2ccc(Cl)cc2)nc1CN1CCC(C(=O)NCCCN2CCOCC2)CC1	8.9µM*	x	4%	x	u	u
SMILES	HCV inhibitor	Vaccinia mCherry	NS1 inh	Vaccinia Venus	Pf growth 96h	Pf growth 48h
C#CCOCCOCCOCCNc1nc(N2CCN(C(=O)[C@H]([C@@H](C)CC)n3cc(CCCN=C(N)N)nn3)CC2)nc(N2CCN(C(=O)[C@H](C)n3cc(CCCN=C(N)N)nn3)CC2)n1	-1%[8.37 µM]	i	8%	-12%	0.17µM*	u
COC(=O)C1=C(N)OC2=C(C(=O)CCC2)C1c1ccccc1OC (stereo unspecified)	-3%	i	-1%	-1%	12%	9%
COC(=O)c1ccc(NC(=O)c2cn(-c3ccccc3)nc2-c2ccncc2)cc1	u	x	8%	-25%	u	12µM*
COc1ccc2c(c1)OC[C@H]1[C@H]2N2C(=O)c3ccc(F)cc3NC(=O)[C@@]2(C)[C@H]1c1ccccc1	u	18µM*	x	u	x	x
CSc1nc2ccc(S(=O)(=O)N3CCOCC3)cc2s1	-27%	-16%	-10%	-11%	u	-5%
CCn1c(C)[n+](Cc2ccccc2)c2ccc(C(=O)OC)cc21	7%	i	x	-13%	4%	u
COCCCNC(=O)/C=C1\Sc2ccccc2N(Cc2ccccc2F)C1=O	-21%	-19%	x	-5%	-11%	43%

Screening results as filed in PubChem.
